Experimental findings from PubChem BioAssay are described below.

Assay [1] in a line: reducers of endogenous Her2 protein level, primary screen, SKBR3 breast tumor cells, AlphaScreen, ATP viability (AID 461;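 active means Her2 level under about 52% in both replicate screens, with viability over 70% of control, limit read from the data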;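 on Her2 level: lower value means less Her2 protein in the cells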;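 on viability: percent of carrier control wells set as 100% viability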). The note with it: 18-24 h, measured here: SKBR3 viability, ATP luminescence, at 10 µM.
Assay [2] concerns the target Receptor tyrosine-protein kinase erbB-2 (Homo sapiens) (UniProt P04626). Described as above. The following applies: 18-24 h, at 10 µM, stronger effect = lower value.
Assay [3] can be described thus: SK-BR-3 cell growth inhibitors, pilot screen, 24 h, human (AID 572;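 active means viability at or below 10% of carrier control in both of two separate runs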;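 further: compound exposure lasted between 18 and 24 h rather than exactly 24 h; 100% = carrier-treated control wells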). The following applies: SK-BR-3 viability, CellTiter-Glo luminescence, at 10 µM, stronger effect = lower value. For orientation: Cellular ATP, detected with luciferase, serves as a proxy for viable cell number.
Assay [4] can be described thus: HUVEC growth inhibition – cell-based, human, primary screen (AID 575).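 Further: 100% = median of untreated cell wells with 0.1% DMSO on each plate.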 The following applies: HUVEC proliferation, CellTiter-Glo luminescence, 72 h; at 10 µM; stronger effect = lower value.
Assay [5] in a line: growth inhibitors of H69AR lung tumor, primary screen, human, duplicate replicates (AID 580;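 active means viability at or under a set limit in both replicates, limit being median viability minus 3 SD, cut at about 48% in these data, passing the limit was not always enough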;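 further: 100% = mean luminescence of untreated wells and 0% = no signal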). The following applies: H69AR lung tumor cells viability, ATP luminescence, 72 h; at 10 µM; stronger effect = lower value.
Assay [6] can be described thus: reversal of MRP1-mediated doxorubicin resistance, pilot screen, H69AR cells, doxorubicin co-treatment (AID 601;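 active means viability loss from added drug above about 55%, and viability with drug at most 40%, in both replicates, limit read from the data, passing the limit was not always enough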). The following applies: CellTiter-Glo, 72 h, at 10 µM; for differential viability (reversal): stronger effect = higher value.
Assay [7] in a line: 384-well plate pilot, post-Golgi transport modulator project, inhibition of yeast transport mutant growth (AID 636; in the data active means inhibition above about 31%). The following applies: absorbance 615 nm, about 18 h, stronger effect = higher value.
Assay [8] in a line: growth suppression of yeast trafficking mutant, preliminary HTS, modulators of trafficking downstream of Golgi apparatus project, 1536-format plate, OD 615 nm (AID 637; in the data active means inhibition above about 30%). The note with it: yeast transport mutant growth, absorbance 615 nm, 18 h; stronger effect = higher value.
A short description of assay [9]: OD615 S. cerevisiae growth inhibition, permissive medium, pilot counter-assay, permissive growth control for S. cerevisiae lifespan shortening project (AID 705;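 active means growth inhibition above 25% in both replicates, a cutoff set 3 SD above the mean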). The following applies: OD615, 24 h, at 10 µM, stronger effect = higher value.
A short description of assay [10]: Restrictive medium S. cerevisiae growth inhibition, OD615, pilot screen of yeast lifespan reduction project, restrictive growth control (AID 706;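 active means growth inhibition above a set limit, 3 SD over mean compound inhibition, in both replicates, cut at about 43% in these data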;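 further: modified DeaD lifespan yeast strain shifted to restrictive glucose medium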). The following applies: OD615, 48 h, at 10 µM, stronger effect = higher value.
Assay [11] is described as follows: viability gain of MRP-1-high H69AR cells under doxorubicin, pilot screen, MRP-1 activator project, CellTiter-Glo, duplicate (AID 807;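 active means viability increase at or above a cutoff of the median across tested compounds plus 3 SD, cut at about 8.5% in these data, passing the limit was not always enough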;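 further: compound pretreatment 18-22 h then 72 h combined with doxorubicin; 0% = doxorubicin alone and 100% = vehicle without doxorubicin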). The note with it: H69AR viability with doxorubicin, CellTiter-Glo luminescence; at 10 µM; stronger effect = higher value.
Assay [12] in a line: growth suppression of beta-catenin knockout HCT116, pilot screen, human colon tumor cells (AID 823;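 active means cell viability at or below a set limit in both duplicate runs, the limit being the all-compound median minus 4 SD, cut at about 23% in these data, passing the limit was not always enough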;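 further: 0% = wells killed by 20 µM Hyamine and 100% = untreated DMSO cell wells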). The following applies: CellTiter-Glo, 60 h, at 10 µM, stronger effect = lower value.
The nature of assay [13]: growth suppression of PTEN-deleted HCT116, pilot screen, cell-based, HCT116 clonal line, CellTiter-Glo (AID 824;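 active means viability at or below 27.92% in each of two runs, the all-compound median minus 4 SD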;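 further: 0% = 20 µM Hyamine control and 100% = vehicle cell control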). The following applies: 60 h, at 10 µM, stronger effect = lower value.
Assay [14] is described as follows: inhibitors of the yeast RAM network, pilot screen, dse1pr::URA3 reporter, 5-FOA selection (AID 869;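 active means inhibition over a set limit, the all-compound mean plus 3 SD, in both replicate runs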;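 further: 0% = DMSO wells with no growth and 100% = 10 µM 1-NA-PP1 with full growth; RAM network block rescues cells from 5-FOA so hits raise OD615 growth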). The note with it: S. cerevisiae dse1pr::URA3 5-FOA growth, OD615, 2 d; at 10 µM; stronger effect = higher value; strain carries analog-sensitive mutant Cbk1 kinase.
Assay [15] is described as follows: RAM signaling pathway blockade in yeast – S. cerevisiae, Pdr1DBD-CYC8 efflux-inhibited sensitized strain, primary screen (AID 1298;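 active means RAM network inhibition above 8.4% in each of two replicates, 3 SD over the compound average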;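 further: 0% = DMSO untreated cells without growth and 100% = 10 µM 1-NA-PP1 full growth; higher means more yeast growth rescued from 5-FOA killing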). The note with it: S. cerevisiae cbk1-as DSE1-URA3 strain, 5-FOA growth OD615, 2 d; at 50 µM; stronger effect = higher value.
Where [16] appears, read: H69AR cells + 2 uM doxorubicin, measured here: viability with 2 uM doxorubicin, stronger effect = lower value.
The mark [17] stands for this setting: H69AR cells, compound alone cytotoxicity.

Inconclusive results are not listed. The source made the active and inactive calls.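 How the source made its calls, unless noted: active means viability at or below 30% in both replicate assays; inconclusive means viability at or below 30% in just one of the two assays; inactive means the rest.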

Receptor tyrosine-protein kinase erbB-2 (Homo sapiens), sequence (P04626 whole entry, looked up): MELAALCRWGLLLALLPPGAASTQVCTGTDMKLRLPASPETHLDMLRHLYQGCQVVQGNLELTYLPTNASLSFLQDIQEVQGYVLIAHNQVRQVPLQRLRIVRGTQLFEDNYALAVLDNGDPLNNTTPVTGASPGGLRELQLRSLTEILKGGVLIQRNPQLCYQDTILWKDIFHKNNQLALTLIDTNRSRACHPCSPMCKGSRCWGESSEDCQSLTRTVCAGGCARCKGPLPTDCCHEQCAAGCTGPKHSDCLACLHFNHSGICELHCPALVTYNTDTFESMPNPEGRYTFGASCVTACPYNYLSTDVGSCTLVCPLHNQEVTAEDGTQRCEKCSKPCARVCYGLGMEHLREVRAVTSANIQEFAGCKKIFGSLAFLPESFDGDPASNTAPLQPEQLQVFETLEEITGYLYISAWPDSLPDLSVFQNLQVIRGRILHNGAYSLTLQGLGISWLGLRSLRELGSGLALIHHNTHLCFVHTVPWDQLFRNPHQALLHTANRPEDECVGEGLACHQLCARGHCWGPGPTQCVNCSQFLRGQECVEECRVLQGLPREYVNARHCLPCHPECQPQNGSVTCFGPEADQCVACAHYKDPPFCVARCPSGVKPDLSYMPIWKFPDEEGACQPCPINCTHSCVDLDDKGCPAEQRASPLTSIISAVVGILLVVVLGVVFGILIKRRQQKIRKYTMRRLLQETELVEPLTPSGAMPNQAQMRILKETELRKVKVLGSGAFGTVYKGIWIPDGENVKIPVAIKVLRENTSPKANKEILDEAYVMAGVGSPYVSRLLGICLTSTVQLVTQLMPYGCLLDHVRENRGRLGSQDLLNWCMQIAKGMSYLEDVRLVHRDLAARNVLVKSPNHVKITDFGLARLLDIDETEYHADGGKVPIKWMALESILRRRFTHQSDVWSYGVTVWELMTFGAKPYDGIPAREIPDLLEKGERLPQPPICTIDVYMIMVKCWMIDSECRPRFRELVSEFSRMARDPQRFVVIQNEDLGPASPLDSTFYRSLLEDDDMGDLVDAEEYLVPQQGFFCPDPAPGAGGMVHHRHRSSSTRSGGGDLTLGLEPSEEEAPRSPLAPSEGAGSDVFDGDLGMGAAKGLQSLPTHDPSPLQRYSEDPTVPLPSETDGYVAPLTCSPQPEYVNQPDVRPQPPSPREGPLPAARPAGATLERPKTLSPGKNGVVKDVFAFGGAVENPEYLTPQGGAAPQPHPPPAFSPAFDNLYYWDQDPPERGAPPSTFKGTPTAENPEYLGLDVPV

For orientation: viability means a read-out of living cells in per cent, often relative to untreated cells. Broadly, the inhibition is the drop in the measured response relative to a control, in per cent. Take `CN(CC(=O)N1CCCCC1)S(=O)(=O)c1cccc2cccnc12`: the viability in [1] is 99%; in assay [3], 99% (inactive); in assay [4], 91.5% (inactive); in assay [5] it was 97.5% (inactive); in [6] (setting [16]), 95.8%; in assay [6] (setting [17]), 97.5%. Moreover, the viability was 94.6% (inactive) in [12] and 94.7% (inactive) in assay [13]. Besides, in [2], the Her2 level was 104% (inactive). The differential viability (reversal) in assay [6] (H69AR cells + 2 uM doxorubicin) is 1.62% (inactive). Further, the values for the inhibition in [7], in assay [8] and in assay [14] were -0.4% (inactive), -1.8% (inactive) and 0.26% (inactive), respectively. Moreover, the results for the growth inhibition in assay [9] and in assay [10] were -4.94% (inactive) and 9.9% (inactive), respectively. In assay [11], the viability increase was -2.03% (inactive). The RAM network inhibition in [15] was 1.14% (inactive).

As for `CCOC(=O)c1sc2nc(NC(=O)C3CCCCC3)sc2c1C`, the viability in [1] was 95.5%; in assay [3], 95.5% (inactive); in assay [4], 58.7% (inactive); in assay [5] it was 76.9% (inactive); in assay [6] (setting [16]), 75.7%; in assay [6] (setting [17]), 76.9%. For the same molecule, the figures for the viability in assay [12] and in assay [13] were 89.1% (inactive) and 95.2% (inactive), respectively. Further, in assay [2], the Her2 level was 92.5% (inactive). Further, the differential viability (reversal) in assay [6] (H69AR cells + 2 uM doxorubicin) is 1.21% (inactive). Moreover, the inhibition in [7] was -0.4% (inactive); in assay [8], -7.21% (inactive); in assay [14] it was 3.21% (inactive). Also, the growth inhibition in assay [9] is -4.09% (inactive); in assay [10] it was -7.62% (inactive). For the same molecule, in assay [11], the viability increase is -0.22% (inactive). Moreover, the RAM network inhibition in assay [15] was 4.73% (inactive).

As to `CCN(CC)Cc1c(C(=O)OC)nnn1-c1nonc1N`, the viability in assay [1] was 87%; in assay [3], 87% (inactive); in [4] it was 99.6% (inactive); in assay [5], 106% (inactive); in assay [6] (setting [16]), 92.1%; in assay [6] (setting [17]), 106%. Besides, the viability in assay [12] was 94.2% (inactive); in assay [13] it was 102% (inactive). In assay [2], the Her2 level is 95.5% (inactive). In assay [6] (H69AR cells + 2 uM doxorubicin), the differential viability (reversal) was 13.6% (inactive). Further, the inhibition was -7.4% (inactive) in assay [7], -3.33% (inactive) in [8] and 0.645% (inactive) in assay [14]. For the same molecule, the growth inhibition was -0.575% (inactive) in assay [9] and -3.39% (inactive) in [10]. The viability increase in [11] is -2.07% (inactive). In addition, in assay [15], the RAM network inhibition is 0.53% (inactive).

For `Cc1c(NC(=O)c2ccc(Br)o2)c(=O)n(-c2ccccc2)n1C`, the viability in assay [1] was 91%; in [3], 91% (inactive); in assay [4] it was 89.2% (inactive); in [5] it was 91.2% (inactive); in [6] (setting [16]) it was 86.1%; in [6] (setting [17]), 91.2%. Further, the viability in assay [12] was 97.7% (inactive); in assay [13] it was 103% (inactive). Besides, the Her2 level in assay [2] is 96% (inactive). Further, the differential viability (reversal) in assay [6] (H69AR cells + 2 uM doxorubicin) is 5.07% (inactive). Moreover, the results for the inhibition in assay [7], in assay [8] and in [14] were -5.06% (inactive), -1.67% (inactive) and 1.59% (inactive), respectively. Moreover, the growth inhibition is -11.6% (inactive) in assay [9] and -4.15% (inactive) in [10]. In addition, the viability increase in assay [11] was 0.9% (inactive). Besides, the RAM network inhibition in assay [15] was 2.23% (inactive).

`CCOC(=O)N1CCN(C(=O)COc2ccc(S(=O)(=O)NC(C)C)cc2)CC1`: the viability in assay [1] was 96%; in assay [3], 96% (inactive); in [4] it was 106% (inactive); in [5], 90.3% (inactive); in [6] (setting [16]), 90%; in [6] (setting [17]), 90.3%. Moreover, the figures for the viability in [12] and in assay [13] were 96.2% (inactive) and 93% (inactive), respectively. For the same molecule, the Her2 level in assay [2] is 105% (inactive). Moreover, the differential viability (reversal) in assay [6] (H69AR cells + 2 uM doxorubicin) is 0.365% (inactive). In addition, the inhibition was -5.07% (inactive) in assay [7], 2.33% (inactive) in assay [8] and 1.71% (inactive) in assay [14]. For the same molecule, the growth inhibition is -17.6% (inactive) in [9] and -20.2% (inactive) in assay [10]. The viability increase in assay [11] is -0.64% (inactive). In addition, in assay [15], the RAM network inhibition was 7.54% (inactive).

On to `Cc1nc2ccc(C(=O)c3ccccc3)cc2[nH]1`, for which the viability in assay [1] was 102%; in assay [3] it was 102% (inactive); in assay [4] it was 110% (inactive); in assay [5], 94.2% (inactive); in [6] (setting [16]), 91.7%; in assay [6] (setting [17]), 94.2%. The viability in assay [12] was 99.4% (inactive); in [13], 100% (inactive). In addition, in assay [2], the Her2 level was 82% (inactive). Further, in [6] (H69AR cells + 2 uM doxorubicin), the differential viability (reversal) was 2.49% (inactive). The inhibition is -3.64% (inactive) in [7], 0.33% (inactive) in assay [8] and 1.42% (inactive) in assay [14]. The figures for the growth inhibition in assay [9] and in [10] were -6.26% (inactive) and 2.11% (inactive), respectively. Also, in assay [11], the viability increase is 0.26% (inactive). Moreover, in assay [15], the RAM network inhibition is 5% (inactive).

Consider `CCOCCCNC(=O)C(NC(=O)c1ccccn1)c1ccc(C)cc1` (stereo not drawn), for which the viability is 94.5% in assay [1]; 94.5% (inactive) in assay [3]; 104% (inactive) in [4]; 106% (inactive) in assay [5]; 97.3% in assay [6] (setting [16]); 106% in [6] (setting [17]). For the same molecule, the viability is 108% (inactive) in assay [12] and 97.3% (inactive) in assay [13]. Also, in assay [2], the Her2 level is 120% (inactive). Moreover, the differential viability (reversal) in assay [6] (H69AR cells + 2 uM doxorubicin) is 8.57% (inactive). In addition, the inhibition in [7] was -2.6% (inactive); in [8], 1.9% (inactive); in [14], 0.07% (inactive). For the same molecule, the values for the growth inhibition in assay [9] and in assay [10] were -4.42% (inactive) and 1.57% (inactive), respectively. The viability increase in assay [11] is -0.13% (inactive). Besides, the RAM network inhibition in [15] was 0.36% (inactive).

Consider `CCCC(=O)N1CC(=O)Nc2ccc(C)cc2C1c1ccc(F)cc1` (stereo not drawn), for which the viability in [1] is 86%; in assay [3], 86% (inactive); in assay [4] it was 79.9% (inactive); in [5], 97.4% (inactive); in [6] (setting [16]), 77.1%; in assay [6] (setting [17]) it was 97.4%. Besides, the viability in [12] was 82.2% (inactive); in assay [13], 84.2% (inactive). The Her2 level in [2] was 101% (inactive). Further, the differential viability (reversal) in [6] (H69AR cells + 2 uM doxorubicin) is 20.3% (inactive). Moreover, the inhibition in assay [7] was -2% (inactive); in assay [8], 0.16% (inactive); in assay [14], 1.42% (inactive). Also, the growth inhibition in assay [9] was -8.09% (inactive); in assay [10], -8.8% (inactive). Moreover, in [11], the viability increase is -3.73% (inactive). In assay [15], the RAM network inhibition was 2.82% (inactive).

As for `O=C(Cn1cc2c(n1)CCCCC2)N1CCc2ccccc2C1`, the viability in assay [1] was 116%; in assay [3], 116% (inactive); in assay [4], 95% (inactive); in assay [5], 92.9% (inactive); in assay [6] (setting [16]) it was 89.8%; in [6] (setting [17]), 92.9%. Besides, the viability in assay [12] was 86.2% (inactive); in assay [13], 84.7% (inactive). The Her2 level in assay [2] was 114% (inactive). Besides, the differential viability (reversal) in assay [6] (H69AR cells + 2 uM doxorubicin) was 3.17% (inactive). Besides, the results for the inhibition in [7], in [8] and in assay [14] were -2.18% (inactive), -3% (inactive) and 1.98% (inactive), respectively. The growth inhibition in assay [9] was 7.48% (inactive); in assay [10], 10.6% (inactive). The viability increase in assay [11] is 1.54% (inactive). The RAM network inhibition in assay [15] is 6.93% (inactive).
